{
  "source": "PubChem BioAssay (Tox21)",
  "note": "Values joined by “and” are separate entries in the source; they are usually repeats but may differ in a detail not shown here. Equal entries are not always repeated. Inconclusive results are not listed. Entries that show only a call come without a potency. More than one record can exist for a structure, and the calls need not agree. Active and inactive are the calls of the source. Calls follow the shape of the dose curve; as a rule, active = well fitted cell-killing curve with a large enough effect in the repeat runs; inconclusive = weak or mixed curves, or effect the other way; inactive = no such curve, though single readings can be large or run the other way. Potency is read from the fitted curve at half-maximal effect.",
  "data": [
    {"test": "qHTS assay to identify small molecule agonists of the vitamin D receptor (VDR) signaling pathway - cell viability counter screen (AID 743224); also: nearly all actives have a fitted effect of over 50% in size", "details": "VDR-bla HEK293T viability, CellTiter-Glo luminescence, 16 h; series mostly up to 62.6 µM", "in_short": "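CellTiter-Glo viability readout on VDR-bla cells, measured after 16 h of compound treatment at 37C in the same wells.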", "values": [
      {"compound": "Cc1cccc(Nc2ccccc2C(=O)O)c1C", "Potency": "inactive"},
      {"compound": "[Na+]", "Potency": "inactive"},
      {"compound": "Nc1cc(Cl)c(N)c(Cl)c1", "Potency": "inactive"},
      {"compound": "IC(I)I", "Potency": "inactive"},
      {"compound": "c1ccc2c(c1)[nH]c1ccccc12", "Potency": "inactive"},
      {"compound": "CC(=O)Oc1c(C)c(C)c2c(c1C)CC[C@@](C)(CCC[C@H](C)CCC[C@H](C)CCCC(C)C)O2", "Potency": "49 µM (active) and inactive"},
      {"compound": "O=C1OC2(c3ccccc31)c1cc(I)c(O)c(I)c1Oc1c2cc(I)c(O)c1I", "Potency": "inactive and 26.5 µM (active)"},
      {"compound": "Nc1ccc(N)c(Cl)c1", "Potency": "inactive"},
      {"compound": "O=C(CCCN1CCC(O)(c2ccc(Cl)cc2)CC1)c1ccc(F)cc1", "Potency": "inactive"},
      {"compound": "CCO[Si](CCCNC(N)=O)(OCC)OCC", "Potency": "inactive"},
      {"compound": "OC[C@H]1O[C@@H]2O[C@H]3[C@H](O)[C@@H](O)[C@@H](O[C@H]4[C@H](O)[C@@H](O)[C@@H](O[C@H]5[C@H](O)[C@@H](O)[C@@H](O[C@H]6[C@H](O)[C@@H](O)[C@@H](O[C@H]7[C@H](O)[C@@H](O)[C@@H](O[C@H]1[C@H](O)[C@H]2O)O[C@@H]7CO)O[C@@H]6CO)O[C@@H]5CO)O[C@@H]4CO)O[C@@H]3CO", "Potency": "inactive"},
      {"compound": "C=CN1CCCC1=O", "Potency": "inactive"},
      {"compound": "CN(Cc1cnc2nc(N)nc(N)c2n1)c1ccc(C(=O)N[C@@H](CCC(=O)O)C(=O)O)cc1", "Potency": "30.9 nM (active) and 188 nM (active)"},
      {"compound": "O=C(O)CCCCCCCCCCCC(=O)O", "Potency": "inactive"},
      {"compound": "Cc1ccc(N)c([N+](=O)[O-])c1", "Potency": "inactive"},
      {"compound": "C[C@]12C=CC(=O)C=C1CC[C@H]1[C@@H]3C[C@@H](O)[C@](O)(C(=O)CO)[C@@]3(C)C[C@H](O)[C@@]12F", "Potency": "inactive"}
    ]}
  ]
}
